# Assay outcomes deposited in PubChem by several laboratories.
# Compounds with a hit are over-represented: about 2.7% of the library has one in this group of screens.
# IDE act: IDE (human) activation, cell-based. P14735. HEK cells, FAbeta-B cleavage, fluorescence polarization; 0% vehicle, 100% cell-free pure enzyme wells. activation, % at 5.96 µM. 0.073% of 340,000 active;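 active = activation above the mean of all tested compounds plus 3 SD, set per screening campaign, cut at about 17% in these data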
# ANO1 block: mouse TMEM16A channel inhibition, primary screen. Q8BHY3. HEK293 TMEM16A/YFP iodide influx fluorescence, ionomycin. normalized B-score (activity score, 25-100; higher = stronger inhibition) at 10 µM. 1.2% of 310,000 active. AID 588511;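 active = ratio plate-corrected score three or more library SD toward inhibition, starting fluorescence score within five deviations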;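 also: score derived from kinetic fluorescence span divided by baseline fluorescence per well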
# TMEM16A act: activators or potentiators of mouse TMEM16A chloride channel; AID 623877; 0.3% of 340,000 active; B-score at 10 µM; HEK293 TMEM16A/YFP-H148Q/I152L, iodide quench fluorescence; hits give low values;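 active = fluorescence-ratio B-score plate-corrected deviation score at least 3 library SD below zero, with starting fluorescence score within 5 deviations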;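 also: channel opened by trigger with iodide after compound preincubation; score built on the fluorescence ratio of max minus min over baseline; more negative score means more quench and so TMEM16A activation or potentiation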
# IDE cell inh: inhibitors of human insulin-degrading enzyme in cells; P14735; HEK cells, FAbetaB cleavage, fluorescence polarization; 0.41% of 320,000 active; inhibition, % at 5.59 µM;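 active = percent inhibition above the average of all tested compounds plus 3 SD, set per screening campaign, cut at about 16% in these data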;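 also: IDE supplied by intact live HEK cells; FP after avidin binding of uncleaved biotin substrate so inhibition keeps polarization high; 0% = DMSO wells and 100% = 60 µM reference IDE inhibitor Ii1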
# CHT block: human CHT choline transport inhibition; B-score at 10 µM; 0.86% of 310,000 active; CHT-expressing cells, membrane potential dye, choline response; hits give low values; Q9GZV3;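 active = B-score over 3 SD under the library average, and starting fluorescence ratio not unusually high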;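 also: choline stimulus applied at its EC90 after an EC20 pre-addition; B-score computed on integrated fluorescence ratio after choline addition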
# CHT allo act: allosterically activates the human high affinity choline transporter; Q9GZV3; CHT-expressing cells, membrane potential dye, choline EC20; hits give high values; LV-AA mutant CHT in HEK293 cells; B-score at 10 µM; 0.49% of 310,000 active; AID 488977;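 active = initial fluorescence not abnormally high and integrated response B-score, plate-corrected, over 3 SD above library mean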
# CHT act confirm: human CHT activation, confirmatory screen | shares compounds with CHT allo act | CHT-expressing cells, membrane potential dye fluorescence (FDSS); % of choline EC20–EC90 response window; HEK293 expressing CHT LV-AA mutant; choline added at its EC20 | activation, % at 10 µM | 91% of 2,500 active | AID 504833;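 active = primary screen active, with duplicate mean activation above negative control mean plus 3 SD, cut at about 11% in these data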
# HEK293 MP dye: counter-screen for CHT activators: effect in parental HEK293 cells. shares compounds with CHT allo act. membrane potential dye fluorescence (FDSS); measured after EC20 choline addition. ratio readout change at 10 µM, hits read low. 62% of 2,500 active. AID 623908;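 active = duplicate-averaged ratio beyond 3 SD from buffer wells, up or down, though filed actives are nearly all decreases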
# Numbers without * were called inactive; i = inactive; . = not tested or not shown.
SMILES,IDE act,ANO1 block,TMEM16A act,IDE cell inh,CHT block,CHT allo act,CHT act confirm,HEK293 MP dye
CN(C)C(/C=C/Nc1cccc(Br)c1)=C(C#N)C#N,.,i,i,-2,i,i,49*,-42*
CCC(C)(C)n1nnnc1C(c1cc(OC)ccc1OC)N1CCN(Cc2ccccc2)CC1 (centres undefined),2,i,i,-1,i,7.6*,35*,i
Cc1ccccc1-n1ccnc1SCC(=O)Nc1cccc(S(=O)(=O)NC2=NCCC2)c1,2,.,i,3,.,.,.,.
Cc1ccc(S(=O)(=O)c2c(N)n(CCC(C)C)c3nc4ccccc4nc23)cc1,-2,i,i,-5,i,i,.,.
COc1cccc(C2CNC3(CCCC(C)C3)c3[nH]c4ccccc4c32)c1OC (centres undefined),4,i,i,1,i,i,18*,i
Cc1nn2cnc3sc4c(c3c2nc1=O)CCCC4,-1,i,i,-2,i,6.6*,40*,-46*
CC(=O)N=c1c(C#N)cc2c(=O)n3cccc(C)c3nc2n1Cc1ccco1,.,i,i,-1,i,i,47*,-36*
CCOC(=O)c1sc(=S)n(-c2ccc(OC)cc2)c1N,.,i,i,3,i,i,13*,i
CCCCCn1c2c(c(=N)c3ccccc31)CCC2,-2,i,i,6,i,6.7*,41*,-65*
COc1ccc(C(O)c2nccc3cc(OC)c(OC)cc23)cc1OC (centres undefined),5,i,i,2,i,9.2*,59*,-74*
COc1ccc(C(c2nnnn2Cc2ccccc2)N2CCN(c3ccccc3)CC2)cc1 (centres undefined),4,i,i,-1,i,i,.,.
O=C(CSc1ccc([N+](=O)[O-])cc1)c1ccccc1,1,.,i,.,.,.,.,.
Cc1ccc(NC(=O)COc2ccc(N(C)S(=O)(=O)c3ccc(F)cc3)cc2)cc1,-3,.,i,-1,.,.,.,.
O=C(N/N=C/c1cccc(Oc2ccccc2)c1)c1cccc(Br)c1,-3,i,i,-14,i,i,.,.
F[B-](F)(F)c1cncc2ccccc12,4,.,.,.,.,.,.,.
C=CCCC(=O)N1CCC(Oc2cccc(C(=O)NCc3ccccn3)c2)CC1,7,i,i,-1,i,i,.,.
O=C(Nc1ccccc1C(F)(F)F)C1CCN(C(=O)Cc2ccccc2)CC1,-6,i,i,6,i,i,.,.
FC(F)Sc1ccc(-n2cc(-c3ccccc3)[n+]3c2CCC3)cc1,6,i,i,5,i,i,21*,-40*
COc1cc(/C=C2/SC(=S)N(Cc3ccccc3)C2=O)ccc1OS(C)(=O)=O,5,i,i,-9,i,i,.,.
Cc1cc(NCCOCCO)n2c(nc3ccccc32)c1C#N,0,i,i,-4,i,i,51*,-59*
CCC(CC)CN1CCN=C1N(C)C,1,i,i,2,i,i,.,.
CCOC(=O)C1(Cc2cccc(OC)c2)CCN(Cc2cccc3cnccc23)CC1,4,i,i,1,i,i,22*,i
O=C(COC(=O)c1ccc2c(=O)n3c(nc2c1)CCC3)NC1CCS(=O)(=O)C1 (centres undefined),6,i,i,7,i,i,40*,-48*
